Source: PubChem BioAssay AID1471 (National Center for Advancing Translational Sciences (NCATS), 2008)
Where “and” joins values, the source holds several entries; their conditions need not be identical. Equal entries are not always repeated. Out of some 230,000 compounds screened, about 310 (0.13%) were called active. Another 2% or so got no clear call; they are omitted. This is one part of a sample in which actives are shown more often than they occur. Values without a mark were called inactive. Calls come from the whole dose curve; as a rule, active = well fitted activation curve with a large enough effect; inconclusive = small, poorly fitted or top-dose-only effect; inactive = no such curve, though single readings can be large or run the other way.

Assay: qHTS Multiplex Assay to Identify Dual Action Probes in a Cell Model of Huntington: Cytoprotection (ATP); note: nearly all actives have a fitted effect of over 45% in size;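 for cytoprotection (ATP increase): toxic huntingtin expression switched on by the ecdysone agonist tebufenozide; % of control where 0% means no effect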
Conditions: PC12 HTT-Q103 induced, ATP luminescence, 40 h; series mostly up to 56.4 µM; cytoprotection (ATP increase): at the top concentration
Excerpt: NIH Chemical Genomics Center [NCGC]
NIH Molecular Libraries Probe Production centers Network [MLPCN]
Assay Submitter (PI): Wei Zheng
Huntington's disease is a neurodegenerative disorder caused by a trinucleotide repeat expansion in Exon 1 of the Huntingtin gene. The CAG trinucleotide encodes glutamine and polyglutamine expansions cause cell death in selective areas of the brain. Huntington polyglutamine repeats have the tendency to form aggregates which are observable in later stages of the disease. The exact nature of the aggregates, whether toxic, protective, or insignificant, is unclear.
A stable PC12 cell line containing a gene fusion of Exon 1 of the Huntingtin gene linked to GFP under the control of the inducible ecdysone promoter were used as the cell-based model of Huntington Disease for high throughput screening. Exon 1 of the Huntingtin gene contained an expansion of 103 polyglutamines (Q103) which, when expressed, caused cell death and distinct, bright GFP aggregates. The amount of cell death and the size and intensity of GFP aggregates increased over time and induction level. The cell death were quantified with a measurement of ATP content in the cells. A maximal 40-50% of cell death was observed when the Huntington gene was induced in this cell line.
We optimized this assay in a homogeneous 1536 well format. A quantitative high throughput screen (qHTS) was conducted on the PC12 cells which were induced to express the toxic fusion construct. Small molecules which prevented cell death were identified by using a luminescent ATP quantification method (Perkin Elmer's ATPlite).
PC12 cells stably containing a construct with an ecdysone inducible promoter expressing GFP fused to the exon 1 of HTTQ103 (Huntington protein which containing a 103 ployglutamine expansion) were used.
NCGC Assay Protocol Summary:
Sequence, Parameter, Description
1, Reagent, 5 uL 1500 cells/well 1536 TC treated White clear bottom plate
2, Compound, 23 nL Tebufenozide inducer (100 nM final) to all columns
3, Compound, 23 nL 40 uM to 0.5 nM Libraries
5, Reagent, 5 ul ATPLite cell death assay reagent
6, Detector, 4 sec integration with a Viewlux Luminescent
Media consisted of phenol red free DMEM + 5% equine serum (Hyclone # SH30072.03 ), 5% supplemented Bovine Calf Serum (Hyclone # SH30074.03 ), 1x pen/strep, no G418
Control columns: 1 = DMSO, 2= 2 uM teb dilns (1:1), 4 = 100 nM Teb inducer. Sample columns received 100 nM Teb.

Going from COC(=O)C(C(=O)OC)[C@@H](NC=O)c1ccccc1 to COCCCNC(=O)C1CC(=O)N(CCc2ccccc2)C1 (stereo not drawn), the “cytoprotection (ATP increase)” value rises from -30.4% to -12%.

Compared with COc1ccc2c(c1)O[C@@H](c1ccc3c(c1)OCO3)[C@H](OC(=O)NCCc1ccc(OC)c(OC)c1)C2=O, COc1cccc([C@@H]2Oc3ccc(Br)cc3C(=O)[C@H]2OC(=O)NCCc2ccc(OC)c(OC)c2)c1 is higher in “cytoprotection (ATP increase)” value: -180% for the first, -49.1% for the second.

First: COc1cc2c(cc1OC)[C@@H](Cc1cc(OC)c(OC)c(OC)c1)[N+](C)(CCCOC(=O)CC/C=C/CCC(=O)OCCC[N+]1(C)CCc3cc(OC)c(OC)cc3[C@H]1Cc1cc(OC)c(OC)c(OC)c1)CC2 (stereo partly drawn)
Second: C=C1c2cccc(OC)c2O[C@H](C(=O)OCC)[C@@H]1CCCCCC
The “cytoprotection (ATP increase)” value of the first is higher: 6.54% for the first, -42.4% for the second.

First: C=C(C(C)=O)C(O)c1cccs1 (stereo not drawn)
Second: O=C(Nc1ccc(O)cc1)c1ccccc1O
The “cytoprotection (ATP increase)” value of the first is higher: -12.9% for the first, -145% for the second.

Compared with CC(C)(Oc1ccc(C2CC2(Cl)Cl)cc1)C(=O)O (stereo not drawn), Cc1ccc(CC2(O)CCN(CCOc3ccc(O)cc3)CC2)cc1 is lower in “cytoprotection (ATP increase)” value: 30.1% for the first, -66.8% for the second.

Going from CCn1c(C(C)C)n[nH]c1=S to CCn1c(-c2ccncc2)n[nH]c1=S, the “cytoprotection (ATP increase)” value rises from -26.1% to -8.17%.

Going from CC(C)=CCN1CCC2(CCc3ccccc32)CC1 to O=C1OCCN1C(=O)[C@H]1[C@H](c2ccccc2)C(c2ccc(F)cc2)=NN1c1ccccc1, the “cytoprotection (ATP increase)” value falls from -37.2% to -95.6%.

Compared with O=P(O)(O)OC[C@H](O)CO, CC1=C2[C@@H](O)[C@H]([C@@H](C)C(=O)NCCC(C)C)CC[C@@]2(C)C=CC1=O is higher in “cytoprotection (ATP increase)” value: 2.81% for the first, 16% for the second.

First: CC(C)(C)OC(=O)NCCCC1=CC2=CC(=O)C(C)(OC(=O)c3ccco3)C(=O)C2=CO1 (stereo not drawn)
Second: CC1(OC(=O)C2CCCC2)C(=O)C=C2C=C(c3ccc(C#N)cc3)OC=C2C1=O (stereo not drawn)
The “cytoprotection (ATP increase)” value of the first is lower: -5.66% for the first, 14.5% for the second.

Going from CCNC(=O)COC(=O)/C=C/c1c(C)nn(Cc2cccc(OC)c2)c1Cl to Cc1ccc(-c2ncc(Cl)cc2-c2ccc(S(C)(=O)=O)cc2)cn1, the “cytoprotection (ATP increase)” value rises from -27% to -6.4%.

Going from CN(C)c1nc(N)nc(Cn2nnc(-c3ccc(C(F)(F)F)cc3)n2)n1 to C=C1O[C@@](CO)(n2cnc3c(N)ncnc32)[C@H](O)[C@@H]1O, the “cytoprotection (ATP increase)” value falls from -14.2% to -56.7%.

Compared with CCCCC/C=C\C/C=C\C/C=C\CCCCCCC(N)=O, CCCCC/C=C\C/C=C\C/C=C\CCCCC(=O)NCC(=O)O is lower in “cytoprotection (ATP increase)” value: 26.9% for the first, 19.8% for the second.

With Cc1cc2oc(=O)cc(-c3ccccc3)c2c(C)c1/C=C/c1ccc(F)cc1 the “cytoprotection (ATP increase)” value was 7.14%.

Compared with CC1(OC(=O)c2ccc(Cl)nc2)C(=O)Cc2cc(-c3ccsc3)ncc2C1=O (stereo not drawn), COc1cccc(NC(=O)CN(C)CC(=O)Nc2ccc3c(c2)CCC3)c1 is higher in cytoprotection (ATP increase): -9.48% [at 10 µM] for the first, 19.6% [at 10 µM] for the second.

Going from CCN1C(=O)N[C@@H](CCc2ccccc2)C(C(=O)OC)=C1C to Cc1c(N=Nc2ccc(N(C)C)cc2)c(=O)n(-c2ccccc2)n1C, the cytoprotection (ATP increase) falls from -1.46% [at 10 µM] to -1.47% [at 10 µM].

First: Cc1ccc(Nc2nc(N)nc(CSc3nnc(C)s3)n2)cc1
Second: COc1ccc(-c2nc3c(c4c2C[C@H](c2ccccc2)OC4)CN(S(=O)(=O)c2c(C)noc2C)CC3)c(C)c1
The cytoprotection (ATP increase) of the first is higher: 18.8% [at 10 µM] for the first, -10% [at 10 µM] for the second.

Going from CCOC(=O)C1CCCN(C(=O)c2cccc(S(=O)(=O)N3CCOCC3)c2)C1 (stereo not drawn) to C#CCCOC(=O)N1C2=NC(C(=O)OC)=C(C(=O)OC)[C@@H]3N(C)c4ccc(OC)cc4[C@]23C[C@H]1C(=O)OC, the cytoprotection (ATP increase) falls from 21.6% [at 10 µM] to -19.2% [at 10 µM].

First: COc1ccc(N=Nc2ccc(O)c(P(=O)(c3ccccc3)c3ccccc3)c2)cc1
Second: O=C1/C(=C/c2cccs2)SC(=S)N1C1CCS(=O)(=O)C1 (stereo not drawn)
The cytoprotection (ATP increase) of the first is higher: 13.4% [at 10 µM] for the first, -20.7% [at 10 µM] for the second.

With C=CCOC(=O)NC(c1ccc(F)c(F)c1)C(C(=O)COC)C(=O)OC (stereo not drawn) the cytoprotection (ATP increase) was “inactive”.
With COC(=O)C1(C(C)=O)CC2=CC[C@H]3C(=O)N(c4ccccc4)C(=O)[C@H]3[C@@H]2Cc2ccccc2[C@@H]1C[N+](=O)[O-] (stereo partly drawn) the cytoprotection (ATP increase) was “inactive”.
In the case of COC(=O)C1=C(C(=O)OC)[C@@H]2N(C)c3ccccc3[C@@]23C[C@@H](C(=O)OC)N(C(C)=O)C3=N1, the cytoprotection (ATP increase) is reported as 0.243% [at 10 µM] and 2.58% [at 10 µM].
For CCCCCCCC/C=C\CCCCCCCC(=O)OC[C@H](CO)OC(C)=O, the cytoprotection (ATP increase) was “inactive”.
With C/C=C1\C2C=C(C)CC1(N)c1ccc(=O)[nH]c1C2 (stereo not drawn) the cytoprotection (ATP increase) was “inactive”.
With CCC(C)[C@@H](N)C(=O)O (stereo partly drawn) the cytoprotection (ATP increase) was “inactive”.

In the case of CCn1c(-c2ccoc2C)n[nH]c1=S, the Potency is reported as 5.62 µM (active).

With C=CCC1CCC(=O)N2CCCC12 (stereo not drawn) the “cytoprotection (ATP increase)” value was 30.3% [at 96.6 µM].
